# According to PubChem BioAssay AID743286 (National Center for Advancing Translational Sciences (NCATS), 2014):
# Screen size: about 1,100 compounds; about 340 (31%) were called active. Inconclusive results (about 40%) are left out. Calls follow the shape of the dose curve; as a rule, active = well fitted inhibition curve with a large enough effect; inconclusive = small, poorly fitted or top-dose-only effect; inactive = flat fitted curve, though single readings scatter. Only a sample is shown.
# Target: Phosphatidylinositol 5-phosphate 4-kinase type-2 alpha (Homo sapiens) (UniProt P48426)
# Assay: qHTS for Inhibitors of PI5P4K: Confirmation in Primary Assay; also: nearly all actives have a fitted effect of over 65% in size
# Details: PI5P4Kalpha enzyme, ADP-Glo luminescence, 60 min; series mostly up to 76.9 µM; activity change, negative = inhibition: at the top concentration
# Source text: In addition to finding PI5P, we discovered the type II phosphatidylinositol 5-phosphate 4-kinase (PI5P4K) family (alpha, beta, gamma isoforms) that catalyze the conversion of PI5P to PI(4,5)P2. Alternatively, PI(4,5)P2 can also be synthesized through phosphatidylinositol-4-phosphate (PI4P) by the type I phosphatidylinositol 4-phosphate 5-kinases (PI4P5K). These PI5P4K enzymes therefore represent one way by which cells can regulate endogenous PI5P levels and play important roles in insulin signaling and in stress responses. […] A qHTS PI5P4K-alpha ADP-Glo assay was developed to identify specific modulators of human PI5P4K, phosphatidylinositol-5-phosphate 4-kinase (Type II PIPK). This assay was screened against the MLSMR containing ~400,000 small molecules (PubChem AID 652105). To confirm that the hits were not interacting with the detection enzyme system, a 1536-well counterscreen against the ADP-Glo kit (Promega) was utilized, as described in Davis et al., 2013 [1]. Davis et al., PLoS One. 2013;8(1):e54127. NIH Chemical Genomics Center [NCGC] NIH Molecular Libraries Probe Centers Network [MLPCN] MLPCN Grant: MH096575 Assay Submitter (PI): Atsuo Sasaki, Beth Israel Deaconess Medical Center
# 2 microL of PI5P4Kalpha/substrate buffer (columns 1-2, 5-48) are dispensed into Greiner white solid bottom 1536-well assay plates; column 3 receives only PI5P4Kalpha buffer as 0x substrate controls; column 4 receives only substrate buffer as 0x PI5P4Kalpha controls. Final assay buffer consists of 0.038 M HEPES pH 7.4, 0.28 mM EGTA, 0.1% CHAPS, and 5% DMSO (final concentration). Compounds are then transferred via Kalypsys pin tool equipped with 1536-pin array (10 nL slotted pins, V&P Scientific, San Diego, CA). Following addition of compound, 1 microL of ATP (5 microM final concentration, all columns) is added to initiate the reaction. ATP is diluted in an assay buffer consisting of 0.02 M HEPES pH 7.4, 60 mM MgCl2, 15 microM ATP, and 0.1% CHAPS. The plates are then incubated at room temperature for 60 minutes. ADP-Glo reagent 1 is added (2 microL) and plates incubated for 45 minutes, before ADP-Glo reagent 2 (4 microL) is added and plates incubated for 30 minutes. They are then transferred to a ViewLux high-throughput CCD imager (PerkinElmer) wherein single end-point measurements of luminescence are acquired using a clear filter.
# % is scaled to controls: 0 for no effect and ±100 for the full control effect; potency is read from the fitted curve at half-maximal effect.
# Chain of Phosphatidylinositol 5-phosphate 4-kinase type-2 alpha (Homo sapiens) (P48426 whole entry, looked up): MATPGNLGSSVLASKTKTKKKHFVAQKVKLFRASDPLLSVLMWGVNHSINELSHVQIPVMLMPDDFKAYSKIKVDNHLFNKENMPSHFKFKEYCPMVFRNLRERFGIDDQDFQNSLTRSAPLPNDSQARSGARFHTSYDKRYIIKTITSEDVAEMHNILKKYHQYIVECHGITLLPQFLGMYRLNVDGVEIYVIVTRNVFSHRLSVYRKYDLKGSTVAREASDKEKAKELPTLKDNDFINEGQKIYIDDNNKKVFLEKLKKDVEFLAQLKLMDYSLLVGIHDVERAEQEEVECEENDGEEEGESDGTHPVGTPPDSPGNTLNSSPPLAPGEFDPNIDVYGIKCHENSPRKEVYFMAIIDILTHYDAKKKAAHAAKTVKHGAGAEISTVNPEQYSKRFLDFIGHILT
SMILES,Potency,"activity change, negative = inhibition"
CCC(=O)Oc1ccc(C(=O)Nc2cccc(C(=O)c3ccccc3)c2)cc1,8.91 µM (active),–
CC(C)NCC(O)c1ccc(C2CCCC2)cc1 (stereo not given),–,-0.799% (inactive)
COC(=O)C1=C(c2ccc(F)cc2F)C[C@@H]2CC[C@H]1N2C(=O)NC1Cc2ccccc2C1,–,-0.214% (inactive)
COc1ccc(C(=O)C2CCCN(Cc3ccon3)C2)c(OC)c1 (stereo not given),–,-2.13% (inactive)
N#CC1c2ccccc2-n2nncc2CN1Cc1cc(Cl)cc(Cl)c1 (stereo not given),–,-12.5% (inactive)
